The panel holds about 79,000 compounds, 15% with a hit somewhere; the sample as a whole holds those more often. A number with no mark means an inactive call. Calls of active or inactive are those of the source. Rule as the data show it: active = growth inhibition above about 70%; inactive = the rest.
Legend:
[1] = NCI Yeast Anticancer Drug Screen. Data for the rad50 strain (AID 155);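 also: 0% = growth of vehicle-only cultures of the same strain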; conditions: S. cerevisiae rad50 strain growth inhibition, active compounds read high
Outline: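 Readout: growth inhibition relative to vehicle-treated cultures. Compound exposure was carried out in a genetically defined yeast strain deficient in DNA damage repair.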

[2] = NCI Yeast Anticancer Drug Screen. Data for the mec2-1 strain (AID 157); conditions: S. cerevisiae mec2-1 strain, active compounds read high
Outline: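 Readout is yeast growth inhibition, normalised to vehicle-treated controls, in the mec2-1 strain exposed to compound.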

[3] = NCI Yeast Anticancer Drug Screen. Data for the sgs1 mgt1 strain (AID 161);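 also: 0% = growth of cultures given vehicle only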; conditions: S. cerevisiae sgs1 mgt1 strain, active compounds read high
Outline: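 Percent growth inhibition was derived by comparing compound-exposed mutant yeast with vehicle-exposed cultures. The strain carries alterations in DNA damage repair.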

[4] = NCI Yeast Anticancer Drug Screen. Data for the cln2 rad14 strain (AID 165);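 also: 0% = growth equal to vehicle treated cultures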; conditions: S. cerevisiae cln2 rad14 strain, active compounds read high
Outline: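 Relative to vehicle controls, growth inhibition of compound-treated cln2 rad14 yeast was recorded.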

[5] = NCI Yeast Anticancer Drug Screen. Data for the bub3 strain (AID 167); conditions: S. cerevisiae bub3 mutant strain, active compounds read high
Outline: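 Readout: yeast growth inhibition, expressed relative to vehicle-only wells. The test organism is a mutant strain from a panel with lesions in DNA repair or checkpoint genes.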

[6] = NCI Yeast Anticancer Drug Screen. Data for the mlh1 rad18 strain (AID 175); conditions: S. cerevisiae mlh1 rad18 strain growth inhibition, active compounds read high
Outline: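 Test agents were incubated with a yeast strain of defined genotype (DNA damage repair defect). Inhibition of growth was derived by comparison with vehicle-exposed cultures.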

[7] = at 5.0 µM (retest, dose inferred, filed as 0.5)
[8] = at 50.0 µM (retest, dose inferred, filed as 5.0)

SMILES	growth inhibition [1, 7]	growth inhibition [1, 8]	growth inhibition ([1]; at 50.0 µM)	growth inhibition [2, 7]	growth inhibition [2, 8]	growth inhibition ([2]; at 50.0 µM)	growth inhibition [3, 7]	growth inhibition [3, 8]	growth inhibition ([3]; at 50.0 µM)	growth inhibition [4, 7]	growth inhibition [4, 8]	growth inhibition ([4]; at 50.0 µM)	growth inhibition [5, 7]	growth inhibition [5, 8]	growth inhibition ([5]; at 50.0 µM)	growth inhibition [6, 7]	growth inhibition [6, 8]	growth inhibition ([6]; at 50.0 µM)
Cc1cc(CCN)c(C)c2c1oc1ccccc12	-9%	95% (active)	98.5% (active)	-7%	88% (active)	70.2% (active)	-7%	99% (active)	98.8% (active)	-5%	98% (active)	62.8%	-22%	96% (active)	93% (active)	-6%	98% (active)	98.6% (active)
C/C(=N\Nc1ccccc1)C(CN(C)C)C(c1ccccc1)c1c(O)c2ccccc2oc1=O (configuration not stated)	24%	24%	88.2% (active)	14%	14%	86.2% (active)	16%	16%	87.8% (active)	5%	5%	86% (active)	10%	10%	83.6% (active)	12%	12%	86.5% (active)
COc1cc(N(CC(C)Br)CC(C)Br)ccc1N=Nc1ccccc1C(=O)O (configuration not stated)	42%	96% (active)	65.2%	26%	95% (active)	29.1%	54%	95% (active)	32.4%	52%	98% (active)	78.2% (active)	52%	92% (active)	32.9%	33%	94% (active)	80.2% (active)
O=C1C(F)=C(N2CC2)C(=O)C(N2CCOCC2)=C1N1CC1	94% (active)	98% (active)	90% (active)	99% (active)	98% (active)	89.8% (active)	98% (active)	98% (active)	89.8% (active)	98% (active)	96% (active)	84.5% (active)	99% (active)	97% (active)	91.9% (active)	97% (active)	97% (active)	92% (active)
COC1=C(Cl)C(=O)c2ccccc2C1=O	8%	98% (active)	99.2% (active)	15%	99% (active)	99.5% (active)	6%	99% (active)	99.6% (active)	-2%	98% (active)	99.1% (active)	30%	98% (active)	99.2% (active)	7%	99% (active)	99.4% (active)
CC(=O)O[C@H]1C(=O)O[C@@H]2C[C@H]3C(C)=CC(=O)[C@@H](O)[C@]3(C)[C@H]3[C@@]4(O)OC[C@]32[C@@H]1[C@@H](C)[C@H]4O	21%	86% (active)	81% (active)	31%	78% (active)	51.2%	17%	82% (active)	59.6%	36%	90% (active)	74.2% (active)	1%	74% (active)	60.4%	20%	93% (active)	83.9% (active)
ClCCN(Cc1ccccc1)CC1COc2ccccc2O1 (configuration not stated)	10%	72% (active)	91.2% (active)	-1%	79% (active)	92.1% (active)	7%	95% (active)	90.5% (active)	-2%	34%	82.7% (active)	11%	90% (active)	97.3% (active)	15%	94% (active)	97.3% (active)
CC/C(=C/c1ccc(OC)cc1)[N+](=O)[O-]	80% (active)	99% (active)	99.2% (active)	35%	100% (active)	99.7% (active)	46%	99% (active)	99.5% (active)	20%	100% (active)	99% (active)	49%	99% (active)	99.3% (active)	40%	99% (active)	99.2% (active)
CC[CH](C)[Sn](=[O])[c]1ccccc1 (configuration not stated)	15%	95% (active)	81.1% (active)	28%	93% (active)	80.7% (active)	16%	93% (active)	21.9%	15%	90% (active)	28.1%	10%	96% (active)	20.9%	11%	95% (active)	75.8% (active)

Source: PubChem BioAssay (NCI)
